This note sets out measurements from PubChem BioAssay.

Calls of active or inactive are those of the source.

For one assay, the target named is Albumin (Bos taurus) (UniProt P02769). The assay is described as follows: bovine serum albumin binders on microarray, profiling panel, artefact control for SMM control protein annotation, biochemical, small-molecule microarray, Alexa647 label, 635/667 nm fluorescence (AID 1118).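 Also: score merges 667 nm emission intensity and signal-to-noise per printed compound spot.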 The settings on record: BSA-A647 binding, fluorescence 635 nm, higher = more signal.
A short description of assay [1]: small-molecule microarray binders of probe aXIP, primary screen, biochemical, NeuroSMM set, 635/667 nm fluorescence (AID 1119).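 Also: probe is the protein aXip251-270 applied at 1 µg/mL to compound-printed slides; binding of probe to printed compounds measured as 667 nm fluorescence plus signal to noise.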 The settings on record: higher = more signal, called active from +8 up or from −8 down.
The nature of assay [2]: small-molecule binders of probe aNOTCH3, primary screen, biochemical, small-molecule microarray, 635/667 nm fluorescence (AID 1120).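 Also: probe is a biotin-tagged antibody raised against NOTCH3 rather than NOTCH3 protein; score merges spot fluorescence near 667 nm with spot signal to noise.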 The note with it: higher = more signal.
Assay [3] can be described thus: small-molecule binders of probe aNOTCH2, primary screen, biochemical, small-molecule microarray, 635/667 nm fluorescence (AID 1121).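 Also: score merges feature fluorescence read at 667 nm with its signal to noise.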 The note with it: higher = more signal.
For assay [4], the target named is Carbonic anhydrase 2 (Homo sapiens) (UniProt P00918). The assay is described as follows: CAII small-molecule binders, profiling panel, biochemical, small-molecule microarray, Alexa647-labelled CAII (AID 1122). The note with it: CAII-A647 binding fluorescence, higher = more signal.
The nature of assay [5]: COS7 lysate on small-molecule microarray, probe aHis, 635 nm (AID 1123).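 Also: z-score combines 667nm fluorescence intensity with signal-to-noise per printed compound spot.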 The note with it: COS7 cell lysate, fluorescence, higher = more signal.
A short description of assay [6]: compound binding in COS7 lysate, probe aLAP1, primary screen, cell lysate, small-molecule microarray (AID 1124).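 Also: lysate comes from COS7 cells expressing LAP1 and is applied at 0.3 µg/mL; score merges spot fluorescence near 667 nm with signal-to-noise over triplicate slides.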 The note with it: probe aLAP1, fluorescence, higher = more signal.
For another assay, the system named is Sam68 (KHDRBS1). Description: Sam68 small-molecule binders, primary screen, biochemical, small-molecule microarray, 635 nm fluorescence (AID 1125).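 Also: score merges 667 nm channel intensity with signal to noise over triplicate slides.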 The settings on record: small-molecule microarray binding, higher = more signal.
Assay [7] has as its system Chordin-like protein 2 (CHRDL2). Description: CHRDL2 small-molecule binders, primary screen, biochemical, small-molecule microarray, 635 nm fluorescence (AID 1126).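 Also: printed compound slides probed with Chrdl2 protein at 4 µg/mL for 1 h at 4 C; score merges 667 nm emission intensity with signal to noise over three replicate slides.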 The settings on record: small-molecule microarray binding, fluorescence 635 nm; higher = more signal.
The target in assay [8] is Concanavalin-A (Canavalia ensiformis) (UniProt P02866). The assay is described as follows: ConA small-molecule binders, primary screen, artefact control for SMM control protein annotation, biochemical, small-molecule microarray, Alexa647 label, 635 nm (AID 1127).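 Also: z combines 667 nm emission intensity with signal-to-noise across three replicate slides.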 The settings on record: ConA-A647 binding fluorescence, higher = more signal.
Assay [9] in a line: anti-His antibody binders, primary screen, artefact control for SMM control protein annotation, biochemical, small-molecule microarray, 635 nm fluorescence (AID 1128).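 Also: score merges feature fluorescence with signal-to-noise for each printed compound spot.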 The note with it: anti-His Alexa647 antibody binding, higher = more signal.
Assay [10] concerns Human papillomavirus type 1a E7 protein (residues 1-88). Description: HPV1a E7 small-molecule binders, primary screen, biochemical, small-molecule microarray, residues 1-88, 635 nm (AID 1129). The note with it: small-molecule microarray binding, fluorescence 635 nm; higher = more signal.
The target in assay [11] is Focal adhesion kinase 1 (Homo sapiens) (UniProt Q05397). The assay is described as follows: small-molecule microarray binders of FAK, primary screen, biochemical, 635/667 nm fluorescence, BSA, DTT (AID 1130).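 Also: composite of spot emission at 667 nm and signal to noise over triplicate slides.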 The settings on record: PTK2 binding, 635 nm fluorescence, higher = more signal.
The test system of assay [12] is Fibrinogen (Alexa647-labelled). Description: fibrinogen binders on compound microarrays, profiling panel, artefact control for SMM control-protein annotation, biochemical, small-molecule microarray, 635/667 nm fluorescence (AID 1131).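 Also: z-score merges 667 nm fluorescence with per-spot signal-to-noise over triplicate slides.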 The note with it: fibrinogen-A647 binding fluorescence, higher = more signal.
In assay [13] the target is Follistatin (Homo sapiens) (UniProt P19883). The assay is described as follows: follistatin binders on small-molecule microarrays, primary screen, biochemical, small-molecule microarray, 635/667 nm fluorescence (AID 1132). The note with it: FST binding, 635 nm fluorescence, higher = more signal.
Assay [14] addresses Fibroblast growth factor 2 (Homo sapiens) (UniProt P09038). Description: FGF2 binders on small-molecule microarrays, primary screen, biochemical, small-molecule microarray, 635/667 nm fluorescence (AID 1133). The settings on record: small-molecule microarray binding, FGF2, fluorescence 635/667; higher = more signal.
A short description of assay [15]: mitochondrial membrane potential change in A549 cells, profiling panel, cell-based, JC-1 fluorescence, basal, 24 h, 100 nL (AID 1138).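 Also: A549 lung adenocarcinoma cells under basal conditions with no added stimulus; test concentration not given here.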 The settings on record: higher = more signal.
The subject of the next assay is Lefty1. Description: Lefty1 binders on small-molecule microarrays, primary screen, biochemical, small-molecule microarray, 635/667 nm fluorescence (AID 1139). The settings on record: small-molecule microarray binding, fluorescence 635/667; higher = more signal.
Assay [16] deals with wheat germ agglutinin (Triticum aestivum), Alexa647-labelled. Description: wheat germ agglutinin binders on compound microarrays, profiling panel, artefact control for SMM control-protein annotation, biochemical, small-molecule microarray, 635/667 nm fluorescence (AID 1140).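 Also: score merges 667 nm feature emission with signal to noise over triplicate slides.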 The note with it: WGA-A647 binding, 635 nm fluorescence, higher = more signal.
The target in assay [17] is Luciferin 4-monooxygenase (Photinus pyralis) (UniProt P08659). Description: firefly luciferase enzyme inhibitors, primary screen, biochemical, luminescence, purified enzyme, 2006 set (AID 1141).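 Also: cell-free assay with purified firefly luciferase at 100 ng per well in PBS; test concentration not given here.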 The settings on record: SteadyGlo luminescence, 30 min, higher = more signal, called active from +8 up or from −8 down.
Luciferin 4-monooxygenase (Photinus pyralis), sequence (P08659 whole entry, looked up): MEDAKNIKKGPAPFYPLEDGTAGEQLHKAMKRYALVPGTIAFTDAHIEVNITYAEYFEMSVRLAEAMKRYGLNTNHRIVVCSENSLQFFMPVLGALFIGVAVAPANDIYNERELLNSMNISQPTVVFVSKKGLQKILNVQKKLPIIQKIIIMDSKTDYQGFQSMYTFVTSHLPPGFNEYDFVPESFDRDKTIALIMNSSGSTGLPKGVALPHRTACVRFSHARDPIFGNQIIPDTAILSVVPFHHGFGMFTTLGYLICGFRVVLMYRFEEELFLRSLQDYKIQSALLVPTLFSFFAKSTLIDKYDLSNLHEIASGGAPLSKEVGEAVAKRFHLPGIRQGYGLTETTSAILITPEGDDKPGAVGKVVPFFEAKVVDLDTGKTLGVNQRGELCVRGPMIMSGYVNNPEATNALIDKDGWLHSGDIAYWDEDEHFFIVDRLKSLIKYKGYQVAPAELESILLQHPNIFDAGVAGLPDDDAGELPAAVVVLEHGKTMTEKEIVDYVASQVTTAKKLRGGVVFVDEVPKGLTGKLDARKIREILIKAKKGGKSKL

Fibroblast growth factor 2 (Homo sapiens), sequence (P09038 whole entry, looked up): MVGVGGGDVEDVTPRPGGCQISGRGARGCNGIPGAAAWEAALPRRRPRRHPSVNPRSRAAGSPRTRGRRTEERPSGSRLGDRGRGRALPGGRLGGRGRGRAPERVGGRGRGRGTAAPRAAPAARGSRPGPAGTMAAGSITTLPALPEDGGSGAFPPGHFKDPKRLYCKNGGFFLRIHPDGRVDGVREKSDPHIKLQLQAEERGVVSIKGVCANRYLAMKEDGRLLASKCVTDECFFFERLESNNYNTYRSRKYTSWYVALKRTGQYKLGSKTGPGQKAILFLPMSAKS
Albumin (Bos taurus), sequence (P02769 whole entry, looked up): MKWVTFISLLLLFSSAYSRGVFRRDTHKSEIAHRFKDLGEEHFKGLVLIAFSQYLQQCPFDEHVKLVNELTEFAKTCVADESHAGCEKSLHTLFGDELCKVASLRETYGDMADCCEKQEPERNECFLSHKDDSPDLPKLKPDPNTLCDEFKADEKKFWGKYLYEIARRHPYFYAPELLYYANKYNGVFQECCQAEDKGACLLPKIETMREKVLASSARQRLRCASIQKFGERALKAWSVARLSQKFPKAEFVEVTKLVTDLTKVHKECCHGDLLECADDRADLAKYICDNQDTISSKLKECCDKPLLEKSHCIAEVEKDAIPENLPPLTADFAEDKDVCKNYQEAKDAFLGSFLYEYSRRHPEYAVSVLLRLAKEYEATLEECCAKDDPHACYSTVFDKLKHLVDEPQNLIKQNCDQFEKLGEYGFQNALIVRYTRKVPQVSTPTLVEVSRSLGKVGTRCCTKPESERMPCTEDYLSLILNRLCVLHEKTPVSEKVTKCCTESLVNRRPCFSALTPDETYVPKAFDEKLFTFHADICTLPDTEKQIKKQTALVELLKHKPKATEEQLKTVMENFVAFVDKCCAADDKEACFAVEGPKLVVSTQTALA
Follistatin (Homo sapiens), sequence (P19883 whole entry, looked up): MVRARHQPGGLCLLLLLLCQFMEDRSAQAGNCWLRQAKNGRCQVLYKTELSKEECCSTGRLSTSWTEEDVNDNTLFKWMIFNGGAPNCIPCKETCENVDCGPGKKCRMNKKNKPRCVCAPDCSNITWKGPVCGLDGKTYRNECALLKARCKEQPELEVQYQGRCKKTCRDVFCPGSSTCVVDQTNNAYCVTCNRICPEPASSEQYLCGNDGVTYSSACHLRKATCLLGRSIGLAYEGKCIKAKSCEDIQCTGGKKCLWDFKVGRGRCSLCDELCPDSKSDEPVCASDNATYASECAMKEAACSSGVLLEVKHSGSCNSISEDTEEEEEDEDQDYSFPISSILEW
Concanavalin-A (Canavalia ensiformis), sequence (P02866 whole entry, looked up): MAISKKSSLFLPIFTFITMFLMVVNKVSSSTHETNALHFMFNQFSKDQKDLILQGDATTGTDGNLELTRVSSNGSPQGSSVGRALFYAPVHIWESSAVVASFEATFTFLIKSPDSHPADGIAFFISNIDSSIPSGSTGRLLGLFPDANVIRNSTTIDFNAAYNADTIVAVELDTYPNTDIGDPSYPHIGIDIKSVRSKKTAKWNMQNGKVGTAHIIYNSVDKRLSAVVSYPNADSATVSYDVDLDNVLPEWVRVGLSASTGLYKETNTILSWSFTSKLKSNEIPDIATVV
Focal adhesion kinase 1 (Homo sapiens), sequence (Q05397 whole entry, looked up): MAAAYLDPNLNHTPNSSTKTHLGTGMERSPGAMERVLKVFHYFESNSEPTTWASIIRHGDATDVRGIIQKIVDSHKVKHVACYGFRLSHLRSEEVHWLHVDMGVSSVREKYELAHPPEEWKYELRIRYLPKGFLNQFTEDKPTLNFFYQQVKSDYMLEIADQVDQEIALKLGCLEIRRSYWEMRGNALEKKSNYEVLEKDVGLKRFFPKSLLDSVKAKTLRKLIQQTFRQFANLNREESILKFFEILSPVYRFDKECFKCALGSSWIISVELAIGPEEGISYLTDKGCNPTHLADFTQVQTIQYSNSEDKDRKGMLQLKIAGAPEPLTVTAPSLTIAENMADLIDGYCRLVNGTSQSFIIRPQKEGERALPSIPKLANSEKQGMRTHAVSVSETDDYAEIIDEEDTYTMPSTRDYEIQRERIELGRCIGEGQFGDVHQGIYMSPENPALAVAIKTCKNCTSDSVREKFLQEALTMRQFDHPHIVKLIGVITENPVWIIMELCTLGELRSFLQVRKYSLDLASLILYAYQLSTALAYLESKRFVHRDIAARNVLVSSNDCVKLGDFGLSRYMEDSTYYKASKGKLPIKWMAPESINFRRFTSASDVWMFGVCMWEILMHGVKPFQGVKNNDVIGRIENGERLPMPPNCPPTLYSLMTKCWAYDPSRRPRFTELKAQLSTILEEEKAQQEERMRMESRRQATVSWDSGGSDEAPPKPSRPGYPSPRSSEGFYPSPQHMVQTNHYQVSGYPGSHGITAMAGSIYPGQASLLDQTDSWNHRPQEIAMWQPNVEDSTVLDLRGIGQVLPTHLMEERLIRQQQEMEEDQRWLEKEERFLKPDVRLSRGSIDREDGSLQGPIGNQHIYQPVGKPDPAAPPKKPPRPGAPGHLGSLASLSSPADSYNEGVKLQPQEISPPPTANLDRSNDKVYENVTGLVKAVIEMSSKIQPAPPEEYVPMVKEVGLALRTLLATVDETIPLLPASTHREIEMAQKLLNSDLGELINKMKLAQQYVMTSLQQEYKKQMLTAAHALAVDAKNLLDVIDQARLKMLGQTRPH

As for `C[C@@H](OCc1ccccc1)C1NC(=O)[C@@]23C(=O)N[C@@H](Cc4ccccc4)C2[C@H](C)[C@@]2(C)O[C@H]2C3/C=C/C/C=C\CNC(=O)[C@@H]2CCCN2C1=O` (stereo not given in full), the composite z-score was -0.149 with Albumin (Bos taurus); -0.0921 in assay [2]; -0.147 in assay [3]; 0.619 in [4]; -0.357 in [5]; -0.296 in assay [6]. In addition, the composite z-score was -0.898 in the assay on Sam68 (KHDRBS1); 0.377 in assay [7]; -0.896 in [8]; -0.0278 in assay [9]; -0.443 in assay [10]; -0.709 in assay [11]. Besides, the composite z-score was -0.632 in [12]; 0.0944 in assay [13]; 0.166 in [14]; 0.0078 with Lefty1; -0.927 in assay [16]. Moreover, the composite Z-score in [1] is -0.216 (inactive). The z-score in assay [15] is 2.49; in [17], -1.45 (inactive).
As to `C=CCNC(=O)[C@@H]1[C@H]2C(=O)O[C@H](c3ccccc3)[C@H](c3ccccc3)N2[C@H](c2ccc(O)cc2)[C@@]12C(=O)Nc1ccccc12`, the composite z-score is -0.989 with Albumin (Bos taurus); -0.246 in assay [2]; -0.22 in assay [3]; 0.55 in assay [4]; 1.12 in [5]; 0.324 in assay [6]. The composite z-score in the assay on Sam68 (KHDRBS1) is 0.502; in [7], -0.939; in assay [8], 0.516; in assay [9] it was -0.391; in assay [10] it was -0.227; in assay [11] it was 0.394. Besides, the composite z-score was -0.0121 in assay [12]; 0.981 in [13]; 0.143 in [14]; 0.52 in the assay with Lefty1; 0.567 in assay [16]. Further, in [1], the composite Z-score is 0.0737 (inactive). For the same molecule, the figures for the z-score in [15] and in assay [17] were 0.715 and -1.03 (inactive), respectively.
For `CCN(CC)c1ccc(N2CC=CC34O[C@@H]5C=CCOC(=O)[C@@H]5[C@H]3C(=O)N(C(CO)C(C)C)[C@@H]4C2=O)cc1` (stereo not given in full), the composite z-score was -0.819 in the assay with Albumin (Bos taurus); -0.405 in [2]; -0.104 in assay [3]; -0.604 in [4]; -0.408 in assay [5]; 0.23 in [6]. The composite z-score was -0.635 in the assay on Sam68 (KHDRBS1); -0.42 in [7]; -0.374 in assay [8]; -1.59 in [9]; -1.27 in assay [10]; -0.596 in assay [11]. In addition, the composite z-score was -0.236 in assay [12]; -0.529 in assay [13]; -0.208 in [14]; -0.771 in the assay with Lefty1; -1.13 in [16]. The composite Z-score in [1] was 0.316 (inactive). Moreover, the z-score in assay [15] was 1.39; in [17] it was -0.638 (inactive).
For the molecule `C=CCC(OC(C)=O)[C@@H]1[C@@H](N(Cc2ccc(-c3cccc(C(F)(F)F)c3)o2)C(=O)c2ccc(-c3ccccc3)cc2)c2cc(OCCCO)ccc2N1C(=O)Cc1ccc(OC)cc1` (stereo not given in full), the composite z-score with Albumin (Bos taurus) was -0.84; in assay [2], -0.0647; in [3], -0.0832; in assay [4], -0.149; in [5], -0.249; in [6], -0.231. In addition, the composite z-score with Sam68 (KHDRBS1) was -0.836; in assay [7], -0.0712; in assay [8], -1.26; in [9] it was -0.729; in assay [10], 0.0685; in [11], -0.0642. The composite z-score in assay [12] was -0.407; in assay [13], 0.451; in [14], -0.196; in the assay on Lefty1 it was -0.128; in [16], 0.15. Moreover, the composite Z-score in assay [1] is 0.298 (inactive). Further, the values for the z-score in [15] and in [17] were 1.65 and -0.626 (inactive), respectively.
On to `O=C(NO)[C@]1(Cc2ccccc2)N=C(c2ccc(OCCCO)cc2)O[C@@H]1c1ccccc1`, for which the composite z-score in the assay with Albumin (Bos taurus) is 0.847; in assay [2] it was -0.183; in [3], -0.0909; in assay [4], 0.678; in assay [5] it was -0.359; in [6], 0.0192. Further, the composite z-score in the assay on Sam68 (KHDRBS1) was -0.32; in [7], -0.671; in assay [8] it was -1.06; in assay [9], -0.0837; in assay [10], 0.0707; in assay [11] it was -1. In addition, the composite z-score in assay [12] was 0.141; in assay [13], -0.248; in assay [14], -0.0928; in the assay with Lefty1, -0.458; in assay [16], 0.162. In [1], the composite Z-score is -0.876 (inactive). Also, the results for the z-score in [15] and in assay [17] were 2.09 and -2.34 (inactive), respectively.
